According to PubChem BioAssay (EPA / NIEHS):
Records with an inconclusive call do not appear. Activity calls are given as the source filed them. Rule for the calls: active = hit-call score of the fitted dose curve at least 0.9, where 1 is the maximum; inconclusive = response in the unintended direction; inactive = score below 0.9.

assay: Tanguay_ZF_120hpf_AXIS_legacy: (Legacy) Oregon State University Tanguay Lab 120 Hour Post-fertilization zebrafish Assay for Body Axis Malformation (AID 2283635);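 for AC50: potency for an increased fraction of larvae scored with body axis malformation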
Protocol: Tanguay_ZF_120hpf_legacy is a whole embryo, multiplexed endpoint assay using zebrafish larvae exposed for 120 hours post fertilization on a 96-well plate.Tanguay_ZF_120hpf_AXIS_legacy is one of one assay component(s) measured or calculated from the Tanguay_ZF_120hpf_legacy assay. It is designed to make measurements of zebrafish development as detected with brightfield microscopy of developing zebrafish embryos.Data from the assay component Tanguay_ZF_120hpf_AXIS_legacy was analyzed into 1 assay endpoints. This assay endpoint, Tanguay_ZF_120hpf_AXIS_legacy, was analyzed in the positive analysis fitting direction relative to DMSO as the negative control and baseline of activity. Using a type of morphology reporter, gain-of-signal activity can be used to understand changes in developmentals as they relate to the whole embryo. To generalize the intended target to other relatable targets, this assay endpoint is annotated to the zebrafish development intended target family, where the subfamily is body axis morphogenesis.
Zebrafish husbandry: Tropical 5D wild-type adult zebrafish were housed in at an approximate density of 1000 per 100 gallon tank at the Sinnhuber Aquatic Research Laboratory, Oregon State University, Corvallis, OR. Each tank was kept at standard laboratory conditions of 28C on a 14-h light/10-h dark photoperiod in fish water consisting of reverse osmosis water supplemented with a commercially available salt (Instant Ocean). Spawning funnels were placed into the tanks the night prior, and embryos were collected and staged. To increase bioavailability, the chorion was enzymatically removed using pronase (63.6mg/ml, >/= 3.5U/mg, Sigma-Aldrich: P5147) at 4 hours post fertilization (hpf) using a custom automated dechorionator.Chemical exposures: Six hpf dechorionated embryos were placed 1 embryo per well in a 96-well plate prefilled with 90 ul of EM using automated embryo placement systems (AEPS). Ten microliters of each row of dilution plate 2 was added to 2 exposure plates. The final DMSO concentration used was 0.64% (vol/vol). Thirty-two embryos were also exposed to 5uM trimethyltin chloride (positive control). Plates were sealed to prevent evaporation and foil covered to reduce light exposure and kept in a 28C incubator. Embryos were statically exposed until 120 hpf. At 24 hpf, embryos were assessed for photomotor response using a custom photomotor response analysis tool (PRAT) and for developmental toxicity endpoints (MO24: mortality at 24 hpf, DP: developmental progression, SM: spontaneous movement, and NC: notochord distortion). At 120 hpf, locomotor activity was measured using Viewpoint Zebralab and assessed for 18 endpoints. Zebrafish acquisition and analysis program (ZAAP), a custom program designed to inventory, acquire, and manage zebrafish data, was used to collect developmental endpoints as either present or absent (i.e., binary responses were recorded). If mortality occurred for an embryo (at either 24 or 120 hpf), the non-mortality endpoints were not measured.

Question: Which outcome does the source give for C#C[C@]1(O)CC[C@H]2[C@@H]3CCC4=CC(=O)CC[C@@H]4[C@H]3CC[C@@]21C here?
Answer: inactive

Question: Which outcome does the source give for CC(O)CO (stereo not given) here?
Answer: inactive

Question: With CCCCCCCCCCCCCCCS(=O)(=O)Oc1ccccc1 as the compound, how does the outcome read?
Answer: inactive

Question: With CN1CCC[C@H]1c1cccnc1 as the compound, how does the outcome read?
Answer: inactive

Question: Which outcome does the source give for CCCCCCC(=O)O here?
Answer: inactive

Question: Which AC50 does the source give for CC#C[C@]1(O)CC[C@H]2[C@@H]3CCC4=CC(=O)CCC4=C3[C@@H](c3ccc(N(C)C)cc3)C[C@@]21C here?
Answer: 82.8 µM (active)

Question: With CCc1ccc(CCOc2ccc(CC3SC(=O)NC3=O)cc2)nc1 (stereo not given) as the compound, how does the outcome read?
Answer: inactive

Question: For Oc1cccc(O)c1, which outcome is on record?
Answer: inactive

Question: For COC(=O)CCCCC(=O)OC, which outcome is on record?
Answer: inactive

Question: Which outcome does the source give for CC(C)(C)c1ccc(O)c(C(C)(C)C)c1 here?
Answer: inactive

Question: For CCCCC(CC)COC(=O)CCCCC(=O)OCC(CC)CCCC (stereo not given), which outcome is on record?
Answer: inactive

Question: For CCCOc1sc(C(=O)N2CCC(c3cc(CN)ccc3F)CC2)c(C)c1Br, which outcome is on record?
Answer: inactive

Question: Which outcome does the source give for CCCCC(CC)COC(=O)CCCCC(=O)OCc1ccccc1 (stereo not given) here?
Answer: inactive

Question: For c1ccc2c(c1)ccc1ccccc12, which outcome is on record?
Answer: inactive

Question: For CCCCCCCCOC(=O)CCCCCCCCC(=O)OCCCCCCCC, which outcome is on record?
Answer: inactive

Question: For Oc1cc2ccccc2c2ccccc12, which AC50 is on record?
Answer: 10.4 µM (active)

Question: With O=C(O)Cc1cc(I)c(Oc2cc(I)c(O)c(I)c2)c(I)c1 as the compound, how does the AC50 read?
Answer: 0.0204 µM (active)

Question: With c1ccc2c(c1)Cc1ccccc1-2 as the compound, how does the outcome read?
Answer: inactive

Question: For ClC1=C(Cl)C(Cl)(Cl)C(Cl)=C1Cl, which outcome is on record?
Answer: inactive

Question: Which AC50 does the source give for CCc1nn(C2CCCCC2)c2cc(C3(C#N)CCC(C(=O)O)CC3)ccc12 (stereo not given) here?
Answer: 0.384 µM (active)

Question: With NC(=O)N(O)[C@@H]1C=C[C@H](Oc2cccc(Oc3ccc(F)cc3)c2)C1 as the compound, how does the outcome read?
Answer: inactive

Question: For CCCCCCCCCCCCc1ccccc1S(=O)(=O)O, which outcome is on record?
Answer: inactive

Question: With O=c1c(-c2ccc(O)cc2)coc2cc(O)ccc12 as the compound, how does the outcome read?
Answer: inactive

Question: For CC[C@H](c1ccc(O)cc1)[C@@H](CC)c1ccc(O)cc1, which outcome is on record?
Answer: inactive

Question: With CC[C@H](C)[C@@H](C(=O)O)n1sc2ccccc2c1=O as the compound, how does the outcome read?
Answer: inactive

Question: Which outcome does the source give for Nc1cccc2c(N)cccc12 here?
Answer: inactive

Question: Which AC50 does the source give for c1ccc2cc3c(ccc4ccccc43)cc2c1 here?
Answer: 12.5 µM (active)

Question: With OC1CCCCC1 as the compound, how does the outcome read?
Answer: inactive

Question: For CCCCCCCCCCCCN1CCCC1=O, which outcome is on record?
Answer: inactive

Question: With C=C(C)C(=O)OCCC(F)(F)C(F)(F)C(F)(F)C(F)(F)C(F)(F)C(F)(F)F as the compound, how does the outcome read?
Answer: inactive

Question: For OCCC(F)(F)C(F)(F)C(F)(F)C(F)(F)C(F)(F)C(F)(F)C(F)(F)C(F)(F)F, which outcome is on record?
Answer: inactive

Question: Which outcome does the source give for Cc1oc(-c2ccccc2)nc1CCOc1ccc(C[C@H](Nc2ccccc2C(=O)c2ccccc2)C(=O)O)cc1 here?
Answer: inactive

Question: For CC(C)(C)CC(C)(C)c1ccc(O)c(-n2nc3ccccc3n2)c1, which outcome is on record?
Answer: inactive

Question: For CN(C)C=O, which outcome is on record?
Answer: inactive

Question: Which outcome does the source give for NC(=O)N1C(=O)C(C(=O)c2cc(Cl)cs2)c2cc(F)c(Cl)cc21 (stereo not given) here?
Answer: inactive

Question: Which outcome does the source give for CC(C)(C)c1cc(C(C)(C)C)c(O)c(C(C)(C)C)c1 here?
Answer: inactive

Question: With CCCCCCCCC(=O)O as the compound, how does the outcome read?
Answer: inactive

Question: For Cc1cc(C)c(O)c(C)c1, which outcome is on record?
Answer: inactive

Question: For CCCCCCCC(=O)O, which outcome is on record?
Answer: inactive

Question: Which outcome does the source give for C[C@@H]1C[C@H]2[C@@H]3CCC4=CC(=O)C=C[C@]4(C)[C@@]3(F)[C@@H](O)C[C@]2(C)[C@@]1(O)C(=O)COP(=O)(O)O here?
Answer: inactive
